CHOP inh – inhibitors of CHOP induction in ER stress response; hit rate 3.8% among 220,000; CHO-K1 CHOP-promoter luciferase, tunicamycin-induced, 15-18 h; inhibition, % at 10 µM;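 active = compounds that reduced the stress-induced luciferase reporter signal by more than about 70% of percent inhibition, limit read from the data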
RAM network inh – blocks the yeast RAM network; S. cerevisiae dse1pr::URA3 reporter, 5-FOA growth OD615, 2 d; analog-sensitive cbk1-as2 kinase mutant strain; AID 868; inhibition, % at 50 µM; hit rate 1.8% among 190,000;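 active = inhibition above a set limit, 3 SD over mean compound inhibition, cut at about 8.4% in these data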;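 also: inhibition rescues growth on 5-FOA so higher OD means more RAM inhibition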
Lmaj promast – reduces viability of Leishmania major promastigotes. resazurin fluorescence viability. inhibition, % at 10 µM. hit rate 9% among 200,000. AID 1063; in the data active = inhibition above about 50%;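 also: promastigotes grown with compound for 44 hours at 28 °C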
WT yeast gro inh – growth inhibition of WT yeast, mitochondrial fusion screen; mitochondrial fusion phenotypic screen, WT strain; AID 1362; hit rate 2.1% among 190,000; inhibition, % at 10 µM; in the data active = inhibition above about 58%; tested in S. cerevisiae
Large screens that a line does not name were inactive. Only some compounds are listed: those with a hit (about 13% of all), similar ones and a draw of the others.

Cc1ccc(S(=O)(=O)c2c(C)cc(C)nc2N2CCCC2)cc1	none
CCN(CC)CCNc1ccc(CO)c2sc3ccccc3c(=O)c12	Lmaj promast 100
O=[N+]([O-])c1cccc(-c2ccc(/C=N/Nc3nc(N4CCCCC4)nc(N4CCCCC4)n3)o2)c1	Lmaj promast 90.3
CCNc1nc(NC(C)CC)nc(ON=C(C)C)n1 (stereo unspecified)	none
C=CCN1C2CCCC1CC(NC(=S)Nc1ccc(Cl)cc1)C2 (stereo unspecified)	Lmaj promast 96
COc1cccc(-n2nc(-c3ccnn3-c3ccc(C)cc3)c(=O)n(C)c2=O)c1	none
N=c1c2c(n(Cc3ccc(F)cc3)c3c1CCC3)CCCC2	Lmaj promast 99
NNc1nc2c(F)cccc2s1	none
COC(=O)c1ccc(N2C(=O)C3CC(C)=C(C)CC3C2=O)cc1 (stereo unspecified)	none
O=C(O)c1ccc(S(=O)(=O)NC2CCCCC2)cc1	none
O=[N+]([O-])c1ccc(Oc2ccc(F)cc2)c2ccncc12	CHOP inh 77
Cc1cccc(Sc2nc(-c3ccccc3)ccc2C#N)c1	RAM network inh 10.6
Cn1c(=O)c(=O)n(C)c2cc(S(=O)(=O)Nc3ccc(OC(F)(F)F)cc3)ccc21	Lmaj promast 99
CC(C)CN1CCC(CN(C)Cc2nc(-c3cnccn3)no2)CC1	none
CCCCN(CC)c1nc(N)c(C#N)c(CC#N)c1C#N	none
O=C(CSc1nc(-c2ccccc2F)nc2nc[nH]c12)Nc1c(Cl)cc(Cl)cc1Cl	none
COc1ccc(CC2(CO)CCN(C/C=C/c3ccccc3OC)CC2)cc1	Lmaj promast 86.8
C=C(C)CN(CC)C(=O)CCc1nnc(CCc2c[nH]c3ccccc23)o1	none
N#CC1(c2ccc(NC(=O)c3ccccc3F)cc2)CCCC1	none
Cc1ccc(Nc2ncc3c(n2)CC(C)(C)CC3=O)cc1	none
CC1=C(CC(=O)O)c2cc(F)ccc2/C1=C\c1ccc(S(C)=O)cc1 (stereo unspecified)	none (no result: RAM network inh, Lmaj promast, WT yeast gro inh)
O=C(O)c1ccc(NS(=O)(=O)c2cc(Cl)ccc2Cl)cc1	Lmaj promast 94.5
Cc1ccc(S(=O)(=O)N(C)c2ccc(C(=O)N3CCN(Cc4ccc5c(c4)OCO5)CC3)cc2)cc1	Lmaj promast 100
O=C(c1ccccc1)C1CN(Cc2ccccc2)CCC1(O)c1ccccc1 (stereo unspecified)	Lmaj promast 62.2
COc1ccc(S(=O)(=O)Nc2cccc(F)c2)cc1C	Lmaj promast 65.4
COc1ccccc1N(CC(O)Cn1nc(C)cc1C)S(=O)(=O)c1ccccc1 (stereo unspecified)	none
COC(=O)c1cc(OC)c(OC)cc1NC(=O)c1ccccc1C	none
Cc1nc(SCC(C)C)[nH]c(=O)c1Cc1ccccc1	CHOP inh 83
CC(C)c1ccc(Nc2nc(NCc3ccco3)nc(N3CCOCC3)n2)cc1	WT yeast gro inh 58
O=C(NCC1(N2CCCCC2)CCCCC1)C1CC(=O)N(c2ccc3c(c2)OCCO3)C1 (stereo unspecified)	none
CCc1ccccc1N=C1SCC(=O)N1C	none
CC(=O)Nc1cccc(C(=O)/C=C/c2ccc(C)cc2)c1	Lmaj promast 100
COc1ccc(C(C)=O)cc1COc1ccc(F)cc1	none
COc1ccc(C(CC(=O)NCc2ccco2)c2ccc(F)cc2)cc1 (stereo unspecified)	none
CC(C)CCn1c(SCCc2ccccc2)nc2c1c(=O)[nH]c(=O)n2C	CHOP inh 75
COc1ccc(NC(=S)N(Cc2cccnc2)Cc2ccco2)cc1	Lmaj promast 91.1
COC(=O)[C@@]1(Cc2ccc(OC)cc2)[C@H]2c3cc(C(=O)N(C)C)n(Cc4ccc(OC(F)(F)F)cc4)c3C[C@H]2CN1C(=O)c1ccccc1	Lmaj promast 50
CCOC(=O)c1ccc(Oc2nc(N(C)C)nc(N(C)C)n2)cc1	CHOP inh 71
Cc1cc(=O)oc2cc(OCc3ccc(C(=O)OCC(=O)Nc4ccc(N(C)C)cc4)cc3)ccc12	none
O=C(NC(=S)Nc1cccc(CO)c1)c1ccc(-c2ccccc2)cc1	Lmaj promast 57
Cc1ccc(NC(=O)CCC(=O)OCCCC(F)(F)C(F)(F)F)cc1	none
Cc1ccc(NC(NC(=O)c2ccccn2)C(Cl)(Cl)Cl)cc1 (stereo unspecified)	none
S=C(Nc1ccccc1)N1CCn2cccc2C1c1cccnc1 (stereo unspecified)	Lmaj promast 86.2
CC(C)NC(=O)NC(=O)COC(=O)c1ccc(OC(F)(F)F)cc1	CHOP inh 84
CCOC(=O)C(C)Oc1ncnc2cccc(F)c12 (stereo unspecified)	none
CCc1ccc2c(c1)C1(NN=C(c3ccc(C)cc3)S1)C(=O)N2 (stereo unspecified)	CHOP inh 88, Lmaj promast 99
Cc1ccccc1-n1nnnc1SCC(=O)NCC1CCCO1 (stereo unspecified)	none

High-throughput results: PubChem BioAssay, several laboratories
